# Reference: PubChem BioAssay (NCI)
# About 83,000 compounds went through this panel and 20% of them were active in at least one assay; those are over-represented in the sample as a whole.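 The endpoint reported here, percent growth, reads 100 for growth as untreated, 0 for no net growth and -100 for all cells dead.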 Unmarked numbers belong to inactive results. The source made the active and inactive calls. Rule for the calls: active = growth percent below 10; inactive = the rest.
# System: MDA-MB-468 breast
# Assay: NCI-60 one-dose screen, 48 h (100 = growth as untreated, 0 = no growth, -100 = all killed)
# Conditions: 10 µM unless noted
row,Structure (SMILES),growth
1,C#CCSc1nnnn1-c1ccc(Br)c(C)c1,67.2%
2,COc1ccc2nc3cc(Cl)ccc3c(NCCCNC(C)=O)c2c1,39.5%
3,O=c1cc(-c2ccccc2)[nH]c2ccccc12,59.5%
4,CCC(=O)N1C/C(=C/c2ccc(Cl)cc2)C(=O)/C(=C/c2ccc(Cl)cc2)C1,-84.5% (active)
5,CN1CCN(Cc2ccc(NC(=O)c3cncc(C#Cc4cnc5ccc(NCCCO)nn45)c3)cc2C(F)(F)F)CC1,-59.6% (active)
6,O=S(=O)(CC(O)(c1ccccc1)c1ccccc1)CC(O)(c1ccccc1)c1ccccc1,77.4%
7,CC1C(=NC(=O)c2cnccn2)C(C)C(c2ccc(Cl)cc2)NC1c1ccncc1 (stereo not given),92.9%
8,COc1ccc(SC2c3cc(OC)c(OC)cc3Oc3nc(N)c(C#N)c(N)c32)cc1 (stereo not given),-40.7% (active)
9,COc1cc(CNC(=O)CSc2nc3ccccc3c(=O)n2Cc2cc(OC)c(OC)c(OC)c2)cc(OC)c1OC,91.7%
10,COc1cc2c(c(OC)c1OC)CCC(c1cccc(C(=O)Nc3ccc(C#N)cc3)c1)O2 (stereo not given),46.4%
11,Cc1nn(-c2ccc(Cl)cc2)c2nc3c(nc12)c(=O)oc1ccccc13,125%
12,O=C(CSc1nnc(-c2ccc(Cl)cc2)n1-c1ccccc1)Nc1cccc(Cl)c1,79.8%
13,NS(=O)(=O)c1ccc(-n2nc(C(=O)N/N=C\c3ccc(F)cc3)cc2-c2ccc(Br)cc2)cc1,73.9%
14,Nc1c(C(=O)Nc2ccccc2Cl)sc2nc3c(cc12)C(=O)CCC3,24.9%
15,Cn1c(COC(=O)NCCc2ccccn2)nc2c(N3CCOCC3)nc(Cl)nc21,-51.1% (active)
16,CN(CCO)c1ccc(N2Cc3ccccc3OC3=C2C(=O)c2c(O)ccc(O)c2C3=O)cn1,-64.7% (active)
17,COc1cc(-c2cc(-c3nc4ccc(F)cc4[nH]3)[nH]n2)cc(OC)c1OC,16.6%
18,N#CC(=S)Nc1ccc(Cl)c(Cl)c1,-5.08% (active)
19,O=S(=O)(Nc1ccc(-c2nc(-c3cccc(O)c3)c(-c3ccnc(Br)c3)[nH]2)cc1)c1ccccc1,-3.6% (active)
20,COc1cccc(OC)c1-c1nnn(C)c1C(=S)N1CCN(c2ccc([N+](=O)[O-])cc2Cl)CC1,89%

row,Structure (SMILES),growth
1,O=P(O)(c1ccccc1)c1ccccc1I,89.5%
2,C1C[S+]2CC[S+]1CC2,101%
3,CC(C)C1CCCCC1O (stereo not given),107%
4,COc1ccc(C(=O)OC2C(OC3C(O)COC(O[C@H]4C[C@H]5[C@@H]6CC=C7C[C@@H](O)CC[C@]7(C)[C@H]6CC[C@]5(C)[C@H]4[C@H](C)C(=O)CCC(C)C)C3OC(=O)C(C)C)OCC(O)C2O)cc1 (stereo not given in full),-2.45% (active)
5,O=S(=O)(NCCCNc1nccc(-c2c(-c3ccc(F)c(O)c3)nc3sccn23)n1)c1ccccc1,82.4%
6,Cn1c(=O)c2nc(SCc3ccccc3)n(C)c2n(C)c1=O,103%
7,CCOC(=O)c1c(-c2ccc(Cl)cc2)c(C#N)c2c(C#N)c(N)nn2c1N,33.6%
8,CCCN(CCC)CCC(O)c1cc2c(c3ccccc13)CCCC2 (stereo not given),72.2%
9,O=C(CCN1CCCC1)Nc1ccc2c(Nc3ccccc3)c3ccccc3nc2c1,-14.9% (active)
10,CC1(C)S(=O)(=O)OCCOS1(=O)=O,101%
11,C=CCCC(=O)N1C=CC(=O)[C@H](O)[C@@H]1/C=C/c1ccccc1,4.99% [100 µM] (active)
12,CC1OC(n2c3ccccc3c3c4c(c5c6ccccc6[nH]c5c32)C(=O)N(CCN2CCCC2)C4=O)CC(O)C1O (stereo not given),26.2%
13,O=[N+]([O-])c1cccc(-c2nc3sccn3c2-c2ccnc(NCCCNS(=O)(=O)c3ccc(Br)cc3)n2)c1,29.2%
14,C=COCCCCCCCCCCCCCCCCCC,103%
15,Cn1cc(-c2nnc(-c3cn(C)c4ncc(Br)cc34)s2)c2cc(Br)ccc21,101%
16,COc1cc(NCC(=O)Nc2cc(Nc3ccc(C)cc3)ncn2)c(Cl)c(OC)c1Cl,105%
17,CCn1c(SC/C(=N/O)c2ccccc2)nnc1-c1ccccc1,108%
18,CSc1nc(Nc2ccc(S(=O)(=O)Nc3ccon3)cc2)c(C#N)c(-c2ccc(Cl)cc2)n1,93.1%
19,O=C(CN1CCN(c2cc3c(cc2F)c(=O)c(C(=O)N/N=C/c2ccccc2O)cn3C2CC2)CC1)N/N=C\c1ccccc1O,-4.47% (active)
20,CCN(CC)CCCC(C)NCCCNc1cccc2cccnc12 (stereo not given),90%
